Data: PubChem BioAssay (NCI)
About 83,000 compounds went through this panel and 20% of them were active in at least one assay; those are over-represented in the sample as a whole.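 How to read the values: 0–100, growth inhibition (40 = 60% inhibited); 0, no net growth; -100 to 0, cell death (-40 = 40% of starting cells died; -100 = all dead).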 The source made the active and inactive calls. How the source made its calls: active means growth percent below 10; inactive means the rest.

Tests used:
Experiment in all cases: NCI-60 one-dose screen, 48 h (100 = growth as untreated, 0 = no growth, -100 = all killed)
Conditions in all cases: 10 µM unless noted
NCI-H23 lung = test system: NCI-H23 lung
NCI-H226 lung = test system: NCI-H226 lung
NCI-H322M lung = test system: NCI-H322M lung
HOP-62 NSCLC = test system: HOP-62 NSCLC
NCI-H460 lung = test system: NCI-H460 lung
HOP-92 NSCLC = test system: HOP-92 NSCLC
NCI-H522 lung = test system: NCI-H522 lung
A549/ATCC NSCLC = test system: A549/ATCC NSCLC
786-0 renal = test system: 786-0 renal
COLO 205 colon = test system: COLO 205 colon
DU-145 prostate = test system: DU-145 prostate
K-562 leukemia = test system: K-562 leukemia
MALME-3M melanoma = test system: MALME-3M melanoma
MDA-MB-231 breast = test system: MDA-MB-231 breast
RXF 393 renal = test system: RXF 393 renal
SF-268 CNS = test system: SF-268 CNS
SF-295 CNS = test system: SF-295 CNS
SF-539 CNS = test system: SF-539 CNS
UACC-257 melanoma = test system: UACC-257 melanoma
M14 melanoma = test system: M14 melanoma

Measured: growth

C=C(C)[C@@H]1CC[C@]2(C(=O)OC)CC[C@]3(C)[C@H](CC[C@@H]4[C@@]5(C)C/C(=C/c6cccc(I)c6)C(=O)C(C)(C)[C@@H]5CC[C@]43C)[C@@H]12
inactive: NCI-H23 lung 91.4% | NCI-H226 lung 94.2% | NCI-H322M lung 97.3% | HOP-62 NSCLC 88% | NCI-H460 lung 101% | HOP-92 NSCLC 100% | NCI-H522 lung 89% | A549/ATCC NSCLC 101% | 786-0 renal 95.3% | COLO 205 colon 125% | DU-145 prostate 113% | K-562 leukemia 96.9% | MALME-3M melanoma 91.6% | MDA-MB-231 breast 98.4% | RXF 393 renal 88.1% | SF-268 CNS 95.1% | SF-295 CNS 97.6% | SF-539 CNS 91.7% | UACC-257 melanoma 107% | M14 melanoma 103%

COc1ccc(-c2nn(-c3ccc(Cl)cc3)cc2-c2nc3ccccc3[nH]2)cc1
inactive: NCI-H23 lung 89.1% | NCI-H226 lung 91.4% | NCI-H322M lung 102% | HOP-62 NSCLC 113% | NCI-H460 lung 88.1% | HOP-92 NSCLC 97% | NCI-H522 lung 67.7% | A549/ATCC NSCLC 95.4% | 786-0 renal 103% | COLO 205 colon 101% | DU-145 prostate 120% | K-562 leukemia 89% | MALME-3M melanoma 98.5% | MDA-MB-231 breast 73% | RXF 393 renal 94.7% | SF-268 CNS 94.7% | SF-295 CNS 98.1% | SF-539 CNS 106% | UACC-257 melanoma 101% | M14 melanoma 90%

N#CCCN=Nc1c(O)[nH]c2ccc([N+](=O)[O-])cc12
inactive: NCI-H23 lung 94.9% | NCI-H226 lung 96% | NCI-H322M lung 98% | HOP-62 NSCLC 99.4% | NCI-H460 lung 102% | HOP-92 NSCLC 102% | NCI-H522 lung 78.8% | A549/ATCC NSCLC 114% | 786-0 renal 104% | COLO 205 colon 109% | DU-145 prostate 111% | K-562 leukemia 105% | MALME-3M melanoma 110% | MDA-MB-231 breast 90% | RXF 393 renal 106% | SF-268 CNS 94.9% | SF-295 CNS 105% | SF-539 CNS 94.9% | UACC-257 melanoma 119% | M14 melanoma 101%

OCc1ccc(N2CCc3cccc(F)c3C2)cc1Cl
inactive: NCI-H23 lung 84.7% [0.1 µM] | NCI-H322M lung 106% [0.1 µM] | HOP-62 NSCLC 44.7% [0.1 µM] | NCI-H460 lung 31% [0.1 µM] | HOP-92 NSCLC 82.3% [0.1 µM] | NCI-H522 lung 80.6% [0.1 µM] | A549/ATCC NSCLC 62.9% [0.1 µM] | 786-0 renal 66.4% [0.1 µM] | COLO 205 colon 24.9% [0.1 µM] | DU-145 prostate 100% [0.1 µM] | K-562 leukemia 38.5% [0.1 µM] | MALME-3M melanoma 104% [0.1 µM] | MDA-MB-231 breast 107% [0.1 µM] | RXF 393 renal 103% [0.1 µM] | SF-268 CNS 105% [0.1 µM] | SF-295 CNS 52.7% [0.1 µM] | SF-539 CNS 110% [0.1 µM] | M14 melanoma 111% [0.1 µM]
active: NCI-H226 lung -6.37% [0.1 µM] | UACC-257 melanoma -14.3% [0.1 µM]

Cc1nc(/N=C(\N)NC(=O)Nc2cccc([N+](=O)[O-])c2)sc1C
inactive: NCI-H23 lung 81.8% | NCI-H226 lung 90.5% | NCI-H322M lung 93.7% | HOP-62 NSCLC 83.3% | NCI-H460 lung 90.5% | HOP-92 NSCLC 84.1% | NCI-H522 lung 49.2% | A549/ATCC NSCLC 89.1% | 786-0 renal 90.5% | COLO 205 colon 90.6% | DU-145 prostate 89.8% | K-562 leukemia 14.3% | MALME-3M melanoma 78.2% | MDA-MB-231 breast 98.8% | RXF 393 renal 91.4% | SF-268 CNS 92.9% | SF-295 CNS 83.3% | SF-539 CNS 78.4% | UACC-257 melanoma 88.5% | M14 melanoma 57.1%

O=S(=O)(Nc1ccc(Cl)c(F)c1)c1ccc(-c2cnc(C3CC3)o2)cc1
active: NCI-H522 lung -15.8% | COLO 205 colon 1.76% | RXF 393 renal -7.66% | SF-539 CNS -15.5%
inactive: NCI-H23 lung 25.2% | NCI-H226 lung 58.6% | NCI-H322M lung 39.7% | HOP-62 NSCLC 32.5% | NCI-H460 lung 13.5% | HOP-92 NSCLC 42% | A549/ATCC NSCLC 30.1% | 786-0 renal 42.6% | DU-145 prostate 16.6% | K-562 leukemia 12.3% | MALME-3M melanoma 35.3% | MDA-MB-231 breast 37.8% | SF-268 CNS 52.1% | SF-295 CNS 10.3% | UACC-257 melanoma 52.9% | M14 melanoma 19.5%

O=C(NCCN1CCOCC1)Nc1ccc(-c2cc3c(Nc4ccc(Oc5cccc(C(F)(F)F)c5)c(Cl)c4)ncnc3s2)cc1
inactive: NCI-H23 lung 27.4% | NCI-H226 lung 26.3% | NCI-H322M lung 18.7% | HOP-92 NSCLC 16.4% | NCI-H522 lung 27.3% | DU-145 prostate 44.7% | MDA-MB-231 breast 12% | SF-268 CNS 29.3% | UACC-257 melanoma 26.4%
active: HOP-62 NSCLC -26% | NCI-H460 lung -39.8% | A549/ATCC NSCLC 4.01% | 786-0 renal -43% | COLO 205 colon -56.7% | K-562 leukemia -29.5% | MALME-3M melanoma -57.5% | RXF 393 renal -19.5% | SF-295 CNS -58.5% | SF-539 CNS -13.5% | M14 melanoma -50.5%

C#CC(F)(F)[C@]1(O)CC[C@H]2[C@@H]3CCC4=CC(=O)CCC4=C3[C@@H](c3ccc(C4CC4)cc3)C[C@@]21C
active: NCI-H23 lung -53.3% | HOP-62 NSCLC 9.06% | HOP-92 NSCLC -60.2% | NCI-H522 lung -70.1% | 786-0 renal -77.3% | MALME-3M melanoma -71.7% | MDA-MB-231 breast -10.3% | SF-268 CNS -60.5% | SF-295 CNS -59.6% | SF-539 CNS -84.3%
inactive: NCI-H226 lung 63.3% | NCI-H322M lung 88.4% | NCI-H460 lung 57.1% | A549/ATCC NSCLC 11.5% | COLO 205 colon 29.5% | DU-145 prostate 30.3% | K-562 leukemia 14.3% | RXF 393 renal 31.1% | UACC-257 melanoma 77.8% | M14 melanoma 62.2%
